Test results from PubChem BioAssay (Tox21).
Where “and” joins values, the source holds several entries; their conditions need not be identical. Equal values may be shown once. Records with an inconclusive call do not appear. Where a structure was tested more than once in an assay, its records may differ in their call. Calls of active or inactive are those of the source. Unless noted, calls follow the shape of the dose curve; as a rule, active = well fitted curve in the direction sought with a large enough effect in the repeat runs; inconclusive = weak or mixed curves; inactive = no such curve, though single readings can be large; an effect the other way counts as inactive or inconclusive.

Experiments:
[1] = target: Thyrotropin receptor (Homo sapiens) (UniProt P16473); assay: qHTS assay to identify small molecule antagonists of the thyroid stimulating hormone receptor (TSHR) signaling pathway (AID 1259385; calls by dose curve; also: nearly all actives have a fitted effect of over 20% in size)
Chain of Thyrotropin receptor (Homo sapiens) (P16473 whole entry, looked up): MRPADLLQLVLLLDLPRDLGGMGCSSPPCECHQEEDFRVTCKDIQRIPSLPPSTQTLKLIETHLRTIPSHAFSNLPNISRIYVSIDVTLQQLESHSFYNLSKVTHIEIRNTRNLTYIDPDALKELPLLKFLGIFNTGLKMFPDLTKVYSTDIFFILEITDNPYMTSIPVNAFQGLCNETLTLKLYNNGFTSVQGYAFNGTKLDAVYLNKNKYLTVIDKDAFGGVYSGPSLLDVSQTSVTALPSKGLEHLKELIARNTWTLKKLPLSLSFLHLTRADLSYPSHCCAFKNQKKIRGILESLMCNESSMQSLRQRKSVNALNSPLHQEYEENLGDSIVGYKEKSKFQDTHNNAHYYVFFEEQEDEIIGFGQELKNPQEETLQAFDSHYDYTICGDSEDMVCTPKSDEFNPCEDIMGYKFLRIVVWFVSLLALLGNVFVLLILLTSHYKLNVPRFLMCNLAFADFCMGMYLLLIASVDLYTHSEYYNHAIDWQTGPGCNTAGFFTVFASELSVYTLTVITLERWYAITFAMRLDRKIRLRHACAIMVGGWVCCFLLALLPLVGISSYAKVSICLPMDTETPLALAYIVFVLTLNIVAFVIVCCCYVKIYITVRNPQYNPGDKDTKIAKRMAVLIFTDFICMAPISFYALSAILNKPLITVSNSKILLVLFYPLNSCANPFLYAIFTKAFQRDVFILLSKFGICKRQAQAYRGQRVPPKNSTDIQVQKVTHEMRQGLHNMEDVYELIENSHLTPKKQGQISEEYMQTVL
Outline: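 Antagonist mode: compound-treated TSHR-expressing HEK293 cells were stimulated with 1.5 ng/mL TSH (final) in presence of Ro20-1724 for 30 min at RT. HTRF cAMP detection after 1 h; each compound tested at 15 concentrations, triplicate.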

[2] = qHTS assay to identify small molecule agonists of the estrogen receptor alpha (ER-alpha) signaling pathway in the presence of an antagonist - cell viability counter screen (AID 1259386);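 also: series mostly up to about 92 µM; cells exposed to compounds for 22 h at 37 °C before the viability read; nearly all actives have a fitted effect of over 30% in size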
Outline: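 VM7Luc4E2 cells (endogenous full-length ER-alpha, 4×ERE-luciferase) were held 5 days in phenol red-free medium with 10% charcoal-stripped FBS, plated, then given 10.0nM ICI-182,780 and compounds at 15 concentrations for 22hr at 37C; viability read by CellTiter-Fluor fluorescence.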

[3] = target: Progesterone receptor (Homo sapiens) (UniProt P06401); assay: qHTS assay to identify small molecule agonists of the progesterone receptor (PR) signaling pathway (AID 1346784; calls by dose curve; also: nearly all actives have a fitted effect of over 30% in size; also: potency is read from the fitted curve at half-maximal effect)
Chain of Progesterone receptor (Homo sapiens) (P06401 whole entry, looked up): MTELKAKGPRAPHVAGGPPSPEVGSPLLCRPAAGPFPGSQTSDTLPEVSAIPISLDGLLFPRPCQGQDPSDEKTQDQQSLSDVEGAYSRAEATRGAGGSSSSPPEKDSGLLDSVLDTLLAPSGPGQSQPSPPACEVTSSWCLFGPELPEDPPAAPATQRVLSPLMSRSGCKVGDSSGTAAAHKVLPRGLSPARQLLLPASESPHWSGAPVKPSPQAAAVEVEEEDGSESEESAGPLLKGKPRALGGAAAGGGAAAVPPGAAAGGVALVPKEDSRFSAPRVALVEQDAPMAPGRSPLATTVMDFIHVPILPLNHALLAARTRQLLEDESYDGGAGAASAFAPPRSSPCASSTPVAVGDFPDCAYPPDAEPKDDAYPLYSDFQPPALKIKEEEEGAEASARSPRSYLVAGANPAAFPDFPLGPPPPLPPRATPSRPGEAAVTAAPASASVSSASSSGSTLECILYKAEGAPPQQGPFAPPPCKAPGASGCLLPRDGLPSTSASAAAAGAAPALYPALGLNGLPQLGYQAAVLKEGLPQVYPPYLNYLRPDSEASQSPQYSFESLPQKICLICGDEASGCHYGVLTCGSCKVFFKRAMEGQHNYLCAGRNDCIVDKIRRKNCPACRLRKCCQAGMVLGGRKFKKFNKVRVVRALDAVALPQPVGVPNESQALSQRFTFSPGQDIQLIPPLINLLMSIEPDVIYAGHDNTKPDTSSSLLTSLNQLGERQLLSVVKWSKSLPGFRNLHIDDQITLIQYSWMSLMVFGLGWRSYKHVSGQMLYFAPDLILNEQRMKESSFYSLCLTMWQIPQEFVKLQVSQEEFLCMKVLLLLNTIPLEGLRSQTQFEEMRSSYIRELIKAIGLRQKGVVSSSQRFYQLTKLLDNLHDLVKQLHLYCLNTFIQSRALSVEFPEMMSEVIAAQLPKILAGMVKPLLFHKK
Outline: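 PR-UAS-bla HEK 293T cells (beta-lactamase reporter under UAS) in 2% charcoal-stripped FBS, dosed with 23 nL compound after 6 hr, incubated 16hr at 37C. LiveBLAzer B/G FRET substrate added, fluorescence read after 2 hours.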

[4] = target: Progesterone receptor (Homo sapiens) (UniProt P06401); assay: qHTS assay to identify small molecule antagonists of the progesterone receptor (PR) signaling pathway (AID 1346795; active = well fitted inhibition curve with a large enough effect in the signal ratio in the repeat runs, not every such curve was filed as active; the % refers to the signal ratio)
Outline: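 PR-UAS-bla HEK293T cells with beta-lactamase reporter under UAS control, in 2% charcoal-stripped FBS, treated with compounds plus 1 nM promegestone (R5020, final) for 16 hr at 37C. Read-out: FRET beta-lactamase substrate fluorescence after 2 hr at room temperature.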

[5] = qHTS assay to identify small molecule antagonists of the progesterone receptor (PR) signaling pathway - cell viability counter screen (AID 1346798); also: series mostly up to about 92 µM; nearly all actives have a fitted effect of over 50% in size
Outline: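 PR-UAS-bla HEK293T cells, 3,000/well in 2% charcoal-stripped FBS medium, dosed with compounds plus R5020 agonist and incubated 16 h at 37C. Viability then measured in the same wells by CellTiter-Glo luminescence after 30 min at RT.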

[6] = qHTS assay to identify small molecule agonists of the progesterone receptor (PR) signaling pathway - cell viability counter screen (AID 1346799; calls by dose curve; also: nearly all actives have a fitted effect of over 45% in size)
Outline: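 Counter screen in the PR-UAS-bla HEK293T wells (2% charcoal-stripped FBS, 16 h compound exposure at 37 C) after the bla read. CellTiter-Glo added, 30 min at room temperature, luminescence read as cell viability.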

[7] = qHTS assay to identify small molecule antagonists of the TGF-beta/Smad signaling pathway - cell viability counter screen (AID 1346824); also: nearly all actives have a fitted effect of over 50% in size
Outline: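 Cytotoxicity counter-screen run in the same wells as the beta-lactamase Smad reporter read: CellTiter-Glo luminescence after 30 min at room temperature. HEK 293T SBE-bla cells had 5 hr compound exposure at 37 C with TGF-beta1 (0.25 ng/mL stock).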

[8] = qHTS assay to identify small molecule agonists of the TGF-beta/Smad signaling pathway - cell viability counter screen (AID 1346829); also: top concentration of the series differs between compounds; nearly all actives have a fitted effect of over 45% in size
Outline: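 After overnight seating at 37 C and 5% CO2, reporter cells got compounds for 5 hr and FRET substrate for 2 hr; cell viability then came from CellTiter-Glo luminescence.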

[9] = qHTS assay to identify small molecule agonists of the TGF-beta/Smad signaling pathway (AID 1346859; active = well fitted activation curve with a large enough effect in the signal ratio in the repeat runs, not every such curve was filed as active; the % refers to the signal ratio; also: series mostly up to about 77 µM)
Outline: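 SBE-bla HEK293T cells plated overnight, then compound exposure for 5 h at 37 C. Beta-lactamase reporter read with LiveBLAzer B/G FRET substrate after 2 h at room temperature, fluorescence at 405 nm excitation, 460/530 nm emission.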

[10] = target: Thyrotropin-releasing hormone receptor (Homo sapiens) (UniProt P34981); assay: qHTS assay to identify small molecule antagonists of the thyrotropin-releasing hormone receptor (TRHR) signaling pathway (AID 1346877; active = well fitted inhibition curve with a large enough effect in the repeat runs, not every such curve was filed as active; also: series mostly up to about 51 µM)
Chain of Thyrotropin-releasing hormone receptor (Homo sapiens) (P34981 whole entry, looked up): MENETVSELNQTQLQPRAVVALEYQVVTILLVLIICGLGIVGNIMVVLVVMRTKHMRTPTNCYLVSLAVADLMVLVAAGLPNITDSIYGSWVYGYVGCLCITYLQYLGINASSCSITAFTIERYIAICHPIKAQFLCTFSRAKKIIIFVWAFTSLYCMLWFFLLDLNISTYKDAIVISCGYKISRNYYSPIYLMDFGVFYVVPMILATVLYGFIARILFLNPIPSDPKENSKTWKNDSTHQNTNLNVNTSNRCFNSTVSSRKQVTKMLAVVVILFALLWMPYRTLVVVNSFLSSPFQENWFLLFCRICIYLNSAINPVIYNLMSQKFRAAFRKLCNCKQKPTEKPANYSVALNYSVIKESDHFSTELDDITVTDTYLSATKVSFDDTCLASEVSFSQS
Outline: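 TRHR-expressing HEK293 cells were seeded, cultured 18 h at 37 °C, then loaded with calcium dye for 2 h. Compounds were pre-incubated 5 min at room temperature before 1 nM TRH (final) was added, and kinetic fluorescence was recorded for 3 min.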

[11] = target: Thyrotropin-releasing hormone receptor (Homo sapiens) (UniProt P34981); assay: qHTS assay to identify small molecule agonists of the thyrotropin-releasing hormone receptor (TRHR) signaling pathway (AID 1346891; calls by dose curve; also: series mostly up to about 58 µM)
Outline: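 HEK293 cells expressing TRHR plated 18 h at 37 C/5% CO2, calcium dye-loaded 2 h at 37 C, then compound added (agonist mode); kinetic calcium fluorescence read 3 min at 1 s intervals; 15 concentrations in triplicate.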

[12] = Human pregnane X receptor (PXR) small molecule agonists, qHTS cell viability counter screen (AID 1346977); also: nearly all actives have a fitted effect of over 50% in size
Outline: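 PXR-Luc HepG2 cells (2,000/well, 5% charcoal-stripped FBS) preincubated 5 hr, then exposed to compounds 24 hr at 37 C. Viability read in the same wells by CellTiter-Fluor fluorescence, reagent added at 23 hr, 1 hr incubation.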

[13] = Caspase-3/7 induction in HepG2 cells by small molecules, qHTS assay (AID 1346978); also: nearly all actives have a fitted effect of over 15% in size
Outline: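 Caspase-3/7 induction was measured by Caspase-Glo 3/7 luminescence (30 min, room temperature) after a 17 hr compound exposure of wild-type HepG2 cells seeded at 2,000 per well and pre-incubated 5 hr.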

[14] = Caspase-3/7 induction in CHO-K1 cells by small molecules, qHTS assay (AID 1346980); also: nearly all actives have a fitted effect of over 15% in size
Outline: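 Luminescent Caspase-Glo 3/7 read (30min, room temperature) quantified apoptosis induction. Cells were wild-type CHO-K1, treated with compound for 17hr at 37 C and 5% CO2.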

[15] = Caspase-3/7 induction in HepG2 cells by small molecules, qHTS cell viability counter screen (AID 1346981); also: series mostly up to about 92 µM; nearly all actives have a fitted effect of over 30% in size
Outline: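 Wild-type HepG2 cells (2,000/well) were allowed to settle for 5 hr at 37 C, 5% CO2, then dosed with compounds in DMSO by pin transfer. After 16 hr at 37 C, CellTiter-Fluor was added and fluorescence read 1 hr later.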

[16] = target: Nuclear receptor subfamily 1 group I member 2 (Homo sapiens) (UniProt O75469); assay: Human pregnane X receptor (PXR) small molecule agonists, qHTS assay (AID 1346982); also: nearly all actives have a fitted effect of over 35% in size; also: potency is read from the fitted curve at half-maximal effect
Chain of Nuclear receptor subfamily 1 group I member 2 (Homo sapiens) (O75469 whole entry, looked up): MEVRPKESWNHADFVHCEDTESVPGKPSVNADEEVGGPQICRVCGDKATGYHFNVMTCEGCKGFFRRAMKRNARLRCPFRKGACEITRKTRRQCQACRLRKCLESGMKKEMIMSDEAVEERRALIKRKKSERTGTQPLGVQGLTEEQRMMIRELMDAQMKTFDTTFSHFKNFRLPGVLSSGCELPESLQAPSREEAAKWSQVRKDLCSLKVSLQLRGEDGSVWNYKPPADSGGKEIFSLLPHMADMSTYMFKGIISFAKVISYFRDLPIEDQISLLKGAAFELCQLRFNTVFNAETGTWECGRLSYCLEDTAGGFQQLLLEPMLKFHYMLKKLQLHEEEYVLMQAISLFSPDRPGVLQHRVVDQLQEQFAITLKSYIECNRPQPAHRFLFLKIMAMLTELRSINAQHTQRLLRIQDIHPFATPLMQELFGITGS
Outline: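 PXR-Luc HepG2 cells (CYP3A4 promoter-driven luciferase) were seeded in medium with 5% charcoal-stripped FBS, left 5 hr at 37 C, then exposed to compounds in DMSO for 24 hr. Luminescence was read after ONE-Glo addition.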

[17] = target: Nuclear receptor subfamily 1 group I member 2 (Rattus norvegicus) (UniProt Q9R1A7); assay: Rat pregnane X receptor (rPXR) activation by small molecules, qHTS assay (AID 1346983); conditions: rPXR luciferase reporter cells, One-Glo luminescence, 24 h; max activation: stronger effect = higher value; also: nearly all actives have a fitted effect of over 20% in size
Chain of Nuclear receptor subfamily 1 group I member 2 (Rattus norvegicus) (Q9R1A7 whole entry, looked up): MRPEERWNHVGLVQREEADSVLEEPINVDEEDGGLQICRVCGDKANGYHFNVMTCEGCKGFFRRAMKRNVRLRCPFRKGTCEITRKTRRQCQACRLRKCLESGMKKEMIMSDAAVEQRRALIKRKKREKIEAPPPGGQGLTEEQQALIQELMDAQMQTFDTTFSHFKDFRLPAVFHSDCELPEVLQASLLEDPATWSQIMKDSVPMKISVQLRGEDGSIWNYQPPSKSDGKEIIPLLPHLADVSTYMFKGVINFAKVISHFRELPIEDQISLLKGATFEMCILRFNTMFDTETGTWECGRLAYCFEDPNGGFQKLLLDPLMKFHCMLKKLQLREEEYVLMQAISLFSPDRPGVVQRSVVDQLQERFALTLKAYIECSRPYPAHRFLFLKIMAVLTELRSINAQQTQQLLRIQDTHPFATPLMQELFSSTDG
Outline: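 Luminescent readout (One-Glo luciferase, 30 min room temperature) followed 24 hr compound treatment at 37 C of rPXR cells plated 2,000 per well and preincubated 5hr; qHTS format with compounds delivered in DMSO.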

[18] = target: Nuclear receptor subfamily 1 group I member 2 (Homo sapiens) (UniProt O75469); assay: CYP3A4 induction through human pregnane X receptor (PXR) by small molecules, qHTS assay (AID 1346984); also: nearly all actives have a fitted effect of over 40% in size
Outline: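 DPX-2 cells (HepG2 co-transfected with PXR and CYP3A4 promoter-luciferase) treated with compounds 24 h at 37C; luciferin-IPA CYP3A4 substrate 3uM final added for 3 h, then One-Glo; luminescence read. qHTS format.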

[19] = target: Nuclear receptor subfamily 1 group I member 2 (Homo sapiens) (UniProt O75469); assay: Human pregnane X receptor (PXR) activation by small molecules, qHTS assay (AID 1346985); also: nearly all actives have a fitted effect of over 40% in size; also: potency is read from the fitted curve at half-maximal effect
Outline: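 DPX-2 cells (HepG2 co-transfected with a PXR response element and a CYP3A4-promoter luciferase construct) were seeded at 2,000 per well, rested 5 hr at 37C, then exposed to DMSO-dissolved compounds for 24 hr. Activation was read as luciferase luminescence.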

[20] = Caspase-3/7 induction in CHO-K1 cells by small molecules, qHTS cell viability counter screen (AID 1346979); also: nearly all actives have a fitted effect of over 35% in size
Outline: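 Wild-type CHO-K1 cells (1,500/well) treated with compound after 5 h plating; after 16 h at 37C, viability read as CellTiter-Fluor fluorescence following 1 h reagent incubation, in the same wells as the caspase read.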
% is scaled to controls: 0 for no effect and ±100 for the full control effect.

CNCC(O)c1ccc(O)cc1 (configuration not stated)
inactive: outcome [1] | Potency [2] | Potency [3] | Potency [4] | Potency [5] | outcome [6] | Potency [7] | Potency [8] | outcome [9] | outcome [10] | outcome [11] | Potency [12] | outcome [13] | outcome [14] | Potency [15] | Potency [16] | max activation [17] -2.53% | Potency [18] | Potency [19]

CNC(=O)O/N=C/C(C)(C)SC
69.2 µM (active) and inactive: Potency [16]
inactive: outcome [1] | Potency [2] | Potency [3] | Potency [4] | Potency [5] | outcome [6] | Potency [7] | Potency [8] | outcome [9] | outcome [10] | Potency [12] | outcome [13] | Potency [20] | outcome [14] | Potency [15]

Cc1ccc(O)c(C)c1
inactive: outcome [1] | Potency [2] | Potency [3] | Potency [4] | Potency [5] | outcome [6] | Potency [7] | Potency [8] | outcome [9] | outcome [10] | Potency [12] | outcome [13] | outcome [14] | Potency [15] | Potency [16]

CN(C)C(=O)Cl
inactive: outcome [1] | Potency [2] | Potency [3] | Potency [4] | Potency [5] | outcome [6] | Potency [7] | Potency [8] | outcome [9] | outcome [10] | outcome [11] | Potency [12] | outcome [13] | Potency [20] | outcome [14] | Potency [15] | Potency [16]

O=C/C=C/c1ccccc1
inactive: outcome [1] | Potency [2] | Potency [3] | Potency [4] | Potency [5] | outcome [6] | Potency [7] | Potency [8] | outcome [9] | outcome [10] | Potency [12] | outcome [13] | outcome [14] | Potency [15] | max activation [17] 2.2% | Potency [18] | Potency [19]

CCOP(=S)(OCC)Oc1cc(C)nc(C(C)C)n1
inactive: outcome [1] | Potency [2] | Potency [3] | Potency [4] | Potency [5] | outcome [6] | Potency [7] | Potency [8] | outcome [9] | outcome [10] | Potency [12] | outcome [13] | outcome [14] | Potency [15] | max activation [17] 0.813% | Potency [18] | Potency [19]

O=C(O)C1C(C(=O)O)C2(Cl)C(Cl)=C(Cl)C1(Cl)C2(Cl)Cl (configuration not stated)
inactive: outcome [1] | Potency [2] | Potency [3] | Potency [4] | Potency [5] | outcome [6] | Potency [7] | Potency [8] | outcome [9] | Potency [12] | outcome [13] | Potency [20] | outcome [14] | Potency [15] | Potency [16]

O=C(O)COc1ccccc1
inactive: outcome [1] | Potency [2] | Potency [3] | Potency [4] | Potency [5] | outcome [6] | Potency [7] | Potency [8] | outcome [9] | outcome [10] | Potency [12] | outcome [13] | Potency [20] | outcome [14] | Potency [15] | Potency [16] | max activation [17] -1.4% | Potency [18] | Potency [19]

Cc1cccc(N)c1C
inactive: outcome [1] | Potency [2] | Potency [4] | Potency [5] | outcome [6] | Potency [7] | Potency [8] | outcome [9] | outcome [10] | Potency [12] | outcome [13] | Potency [20] | outcome [14] | Potency [15]
active: Potency [16] 61.1 µM
15.9 µM (active) and inactive: Potency [3]

Cc1cc(O)ccc1Cl
inactive: outcome [1] | Potency [2] | Potency [3] | Potency [4] | Potency [5] | outcome [6] | Potency [7] | Potency [8] | outcome [9] | outcome [10] | outcome [11] | Potency [12] | outcome [13] | Potency [20] | outcome [14] | Potency [15] | Potency [16] | max activation [17] -2.1% | Potency [18] | Potency [19]

COC(C)(C)CCCC(C)C/C=C/C(C)=C/C(=O)OC(C)C (configuration not stated)
inactive: outcome [1] | Potency [2] | Potency [3] | Potency [4] | Potency [5] | outcome [6] | Potency [7] | Potency [8] | outcome [9] | outcome [10] | Potency [12] | outcome [13] | Potency [20] | outcome [14] | Potency [15] | max activation [17] -0.367% | Potency [18]
active: Potency [16] 47.8 µM | Potency [19] 11.2 µM

CC(C)CCCCCCOC(=O)c1ccccc1C(=O)OCCCCCCC(C)C
inactive: outcome [1] | Potency [2] | Potency [3] | Potency [4] | Potency [5] | outcome [6] | Potency [7] | Potency [8] | outcome [9] | outcome [10] | Potency [12] | outcome [13] | Potency [20] | outcome [14] | Potency [15] | Potency [16]

Oc1ccc(Cl)cc1
inactive: outcome [1] | Potency [2] | Potency [3] | Potency [4] | Potency [5] | outcome [6] | Potency [7] | Potency [8] | outcome [9] | outcome [10] | Potency [12] | outcome [13] | outcome [14] | Potency [15] | max activation [17] 1.52%

O=C(O)c1cc(Oc2ccc(C(F)(F)F)cc2Cl)ccc1[N+](=O)[O-]
inactive: outcome [1] | Potency [2] | Potency [3] | Potency [4] | Potency [5] | outcome [6] | Potency [7] | Potency [8] | outcome [9] | outcome [10] | outcome [11] | Potency [12] | outcome [13] | outcome [14] | Potency [15]
inactive and 61.4 µM (active): Potency [16]

CSc1nnc(C(C)(C)C)c(=O)n1N
inactive: outcome [1] | Potency [2] | Potency [3] | Potency [4] | Potency [5] | outcome [6] | Potency [7] | Potency [8] | outcome [9] | outcome [10] | Potency [12] | outcome [13] | outcome [14] | Potency [15] | Potency [16]

O=[N+]([O-])c1ccc(Cl)c(Cl)c1
inactive: outcome [1] | Potency [2] | Potency [3] | Potency [4] | Potency [5] | outcome [6] | Potency [7] | Potency [8] | outcome [9] | outcome [10] | Potency [12] | outcome [13] | outcome [14] | Potency [15] | Potency [16]
